# Reference: PubChem BioAssay (Tox21)
# “And” between values parts separate entries of the source, which are not always exact repeats. Identical values can stand only once. Inconclusive results are not listed. A call without a number means that no potency is given here. The source made the active and inactive calls. Unless noted, calls follow the shape of the full dose curve.
# What was measured:
# [1] = biological target: Estrogen receptor beta (Homo sapiens) (UniProt Q92731); experiment: qHTS assay to identify small molecule agonists of the estrogen receptor beta (ER-beta) signaling pathway (AID 1259377; active = well fitted activation curve with a large enough effect in the signal ratio in the repeat runs, not every such curve was filed as active; the % refers to the signal ratio)
# Chain of Estrogen receptor beta (Homo sapiens) (Q92731 whole entry, looked up): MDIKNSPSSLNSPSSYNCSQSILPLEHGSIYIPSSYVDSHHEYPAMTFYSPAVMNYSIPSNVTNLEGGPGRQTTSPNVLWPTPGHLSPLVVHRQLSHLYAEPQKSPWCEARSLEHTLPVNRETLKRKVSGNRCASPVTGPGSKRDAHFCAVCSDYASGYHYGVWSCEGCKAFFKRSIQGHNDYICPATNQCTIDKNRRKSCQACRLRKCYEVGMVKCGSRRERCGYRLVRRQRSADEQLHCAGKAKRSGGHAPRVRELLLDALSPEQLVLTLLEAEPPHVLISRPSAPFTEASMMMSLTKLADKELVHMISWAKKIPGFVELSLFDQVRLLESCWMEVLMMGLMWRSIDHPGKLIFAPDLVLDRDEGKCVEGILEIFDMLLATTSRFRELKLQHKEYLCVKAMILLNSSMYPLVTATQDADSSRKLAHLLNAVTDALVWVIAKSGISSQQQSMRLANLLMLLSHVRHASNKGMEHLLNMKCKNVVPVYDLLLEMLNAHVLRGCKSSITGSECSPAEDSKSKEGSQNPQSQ
# Outline: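 In HEK293T cells bearing a UAS-beta-lactamase reporter under ER-beta control, DMSO-delivered compounds were incubated for 16 hr at 37C. Activity was detected as fluorescence 2 hours after LiveBLAzer B/G FRET substrate addition.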
# [2] = biological target: Estrogen receptor beta (Homo sapiens) (UniProt Q92731); experiment: qHTS assay to identify small molecule antagonists of the estrogen receptor beta (ER-beta) signaling pathway (AID 1259378; active = well fitted inhibition curve with a large enough effect in the signal ratio in the repeat runs, not every such curve was filed as active; the % refers to the signal ratio)
# Outline: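 ER-beta-UAS-bla HEK293T cells in 2% charcoal-stripped FBS medium treated with compound plus 1nM final 17-beta-estradiol for 16 hr at 37C. Beta-lactamase reporter read by FRET substrate fluorescence after 2 hours at room temperature.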
# [3] = qHTS assay to identify small molecule agonists of the androgen receptor (AR) signaling pathway in the presence of an antagonist - cell viability counter screen (AID 1259379; active = well fitted curve in the direction sought with a large enough effect in the repeat runs; an effect the other way counts as inactive or inconclusive; also: nearly all actives have a fitted effect of over 25% in size; also: potency is read from the fitted curve at half-maximal effect)
# Outline: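 In MDA-kb2 cells (human breast carcinoma, MMTV-luciferase), compounds at 15 concentrations plus 3.0uM nilutamide; 16 hr, 37C, 0% CO2; CellTiter-Fluor fluorescence read for viability.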
# [4] = qHTS assay to identify small molecule agonists of the estrogen receptor beta (ER-beta) signaling pathway - cell viability counter screen (AID 1259380; active = well fitted curve in the direction sought with a large enough effect in the repeat runs; an effect the other way counts as inactive or inconclusive; also: nearly all actives have a fitted effect of over 30% in size)
# Outline: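 Viability of ER-beta-UAS-bla HEK293T cells was determined by CellTiter-Glo luminescence following 16 hr treatment with test compounds at 37C.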
# [5] = qHTS assay to identify small molecule antagonists of the estrogen receptor beta (ER-beta) signaling pathway - cell viability counter screen (AID 1259382; active = well fitted curve in the direction sought with a large enough effect in the repeat runs; an effect the other way counts as inactive or inconclusive; also: nearly all actives have a fitted effect of over 55% in size; also: potency is read from the fitted curve at half-maximal effect)
# Outline: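 Tox21 10K library tested in qHTS format on ER-beta-bla HEK293T cells stimulated with 1nM E2; 16 hr treatment at 37C. Same-well CellTiter-Glo luminescence served as the cell viability measure.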
# [6] = biological target: Thyrotropin receptor (Homo sapiens) (UniProt P16473); experiment: qHTS assay to identify small molecule antagonists of the thyroid stimulating hormone receptor (TSHR) signaling pathway (AID 1259385); also: nearly all actives have a fitted effect of over 20% in size
# Chain of Thyrotropin receptor (Homo sapiens) (P16473 whole entry, looked up): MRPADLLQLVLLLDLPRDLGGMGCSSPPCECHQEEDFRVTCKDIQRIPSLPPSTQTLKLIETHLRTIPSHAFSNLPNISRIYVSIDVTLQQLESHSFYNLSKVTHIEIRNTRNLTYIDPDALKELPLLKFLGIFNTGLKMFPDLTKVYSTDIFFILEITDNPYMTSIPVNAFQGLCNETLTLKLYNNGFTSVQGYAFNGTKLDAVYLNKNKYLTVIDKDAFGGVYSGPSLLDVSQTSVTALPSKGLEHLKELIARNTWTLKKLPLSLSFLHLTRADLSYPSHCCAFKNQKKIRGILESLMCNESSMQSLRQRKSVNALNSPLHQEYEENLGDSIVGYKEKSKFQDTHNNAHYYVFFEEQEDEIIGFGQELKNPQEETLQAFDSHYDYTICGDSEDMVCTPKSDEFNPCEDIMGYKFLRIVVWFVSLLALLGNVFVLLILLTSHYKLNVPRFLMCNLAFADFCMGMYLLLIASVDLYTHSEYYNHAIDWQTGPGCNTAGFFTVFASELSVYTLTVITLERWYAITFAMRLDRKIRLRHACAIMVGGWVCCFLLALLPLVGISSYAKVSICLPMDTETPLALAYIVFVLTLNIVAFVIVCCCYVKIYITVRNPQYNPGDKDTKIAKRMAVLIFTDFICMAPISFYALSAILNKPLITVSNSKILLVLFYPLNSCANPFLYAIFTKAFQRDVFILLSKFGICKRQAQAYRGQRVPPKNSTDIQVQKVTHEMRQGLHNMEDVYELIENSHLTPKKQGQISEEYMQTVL
# Outline: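 TSHR-HEK293 cells (800/well) plated 18 h, then compounds with Ro20-1724 and TSH at 1.5 ng/mL final, 30 min at room temperature. cAMP quantified by HTRF (cAMP-d2/anti-cAMP-cryptate, 1 h); 15 concentrations in triplicate.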
# [7] = qHTS assay to identify small molecule antagonists of the sonic hedgehog signaling (Shh) pathway (AID 1259369); also: nearly all actives have a fitted effect of over 45% in size; also: potency is read from the fitted curve at half-maximal effect
# Outline: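 Screening used 3T3Gli1-Luc cells at 2,000 per well, compounds delivered in DMSO, and conditioned medium as agonist stimulus; plates incubated 24hr at 37 C and 5% CO2 before a 30min luciferase step.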
# [8] = biological target: Estrogen receptor (Homo sapiens) (UniProt P03372); experiment: qHTS assay to identify small molecule agonists of the estrogen receptor alpha (ER-alpha) signaling pathway in the presence of an antagonist (AID 1259383); also: top concentration of the series differs between compounds; nearly all actives have a fitted effect of over 15% in size
# Chain of Estrogen receptor (Homo sapiens) (P03372 whole entry, looked up): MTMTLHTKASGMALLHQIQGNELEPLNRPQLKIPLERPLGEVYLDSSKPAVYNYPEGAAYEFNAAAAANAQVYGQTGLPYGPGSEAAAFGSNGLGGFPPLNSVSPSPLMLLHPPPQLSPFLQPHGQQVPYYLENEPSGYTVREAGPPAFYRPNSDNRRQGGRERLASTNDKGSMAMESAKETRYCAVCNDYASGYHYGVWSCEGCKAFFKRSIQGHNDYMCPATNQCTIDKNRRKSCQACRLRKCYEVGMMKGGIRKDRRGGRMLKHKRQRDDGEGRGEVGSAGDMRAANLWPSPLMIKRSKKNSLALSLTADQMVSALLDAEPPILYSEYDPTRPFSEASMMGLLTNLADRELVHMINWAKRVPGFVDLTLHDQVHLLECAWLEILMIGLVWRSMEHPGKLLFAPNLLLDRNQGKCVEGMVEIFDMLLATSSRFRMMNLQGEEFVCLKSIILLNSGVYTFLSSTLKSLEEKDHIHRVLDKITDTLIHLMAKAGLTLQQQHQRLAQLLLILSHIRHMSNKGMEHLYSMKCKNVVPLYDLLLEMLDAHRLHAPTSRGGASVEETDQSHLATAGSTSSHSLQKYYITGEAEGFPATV
# Outline: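 In VM7Luc4E2 cells, 4,000 per well, compounds at 15 concentrations were co-incubated 22hr at 37C with 10.0nM final ICI-182,780. Luminescence from the stably transfected 4×ERE-luciferase reporter was recorded 30min after ONE-Glo addition.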
# [9] = qHTS assay to identify small molecule agonists or antagonists of the thyroid stimulating hormone receptor (TSHR) signaling pathway - wild type cell line counter screen (AID 1259384)
# Outline: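 Wild-type Hek293 cells, 800/well, 18 h at 37C, then compound with Ro20-1724 for 30 min RT. cAMP by HTRF (cAMP-d2/anti-cAMP cryptate), 1 h RT, fluorescence read. 15 concentrations, triplicates.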
# [10] = biological target: Androgen receptor (Homo sapiens) (UniProt P10275); experiment: qHTS assay to identify small molecule agonists of the androgen receptor (AR) signaling pathway in the presence of an antagonist (AID 1259381); also: nearly all actives have a fitted effect of over 15% in size
# Chain of Androgen receptor (Homo sapiens) (P10275 whole entry, looked up): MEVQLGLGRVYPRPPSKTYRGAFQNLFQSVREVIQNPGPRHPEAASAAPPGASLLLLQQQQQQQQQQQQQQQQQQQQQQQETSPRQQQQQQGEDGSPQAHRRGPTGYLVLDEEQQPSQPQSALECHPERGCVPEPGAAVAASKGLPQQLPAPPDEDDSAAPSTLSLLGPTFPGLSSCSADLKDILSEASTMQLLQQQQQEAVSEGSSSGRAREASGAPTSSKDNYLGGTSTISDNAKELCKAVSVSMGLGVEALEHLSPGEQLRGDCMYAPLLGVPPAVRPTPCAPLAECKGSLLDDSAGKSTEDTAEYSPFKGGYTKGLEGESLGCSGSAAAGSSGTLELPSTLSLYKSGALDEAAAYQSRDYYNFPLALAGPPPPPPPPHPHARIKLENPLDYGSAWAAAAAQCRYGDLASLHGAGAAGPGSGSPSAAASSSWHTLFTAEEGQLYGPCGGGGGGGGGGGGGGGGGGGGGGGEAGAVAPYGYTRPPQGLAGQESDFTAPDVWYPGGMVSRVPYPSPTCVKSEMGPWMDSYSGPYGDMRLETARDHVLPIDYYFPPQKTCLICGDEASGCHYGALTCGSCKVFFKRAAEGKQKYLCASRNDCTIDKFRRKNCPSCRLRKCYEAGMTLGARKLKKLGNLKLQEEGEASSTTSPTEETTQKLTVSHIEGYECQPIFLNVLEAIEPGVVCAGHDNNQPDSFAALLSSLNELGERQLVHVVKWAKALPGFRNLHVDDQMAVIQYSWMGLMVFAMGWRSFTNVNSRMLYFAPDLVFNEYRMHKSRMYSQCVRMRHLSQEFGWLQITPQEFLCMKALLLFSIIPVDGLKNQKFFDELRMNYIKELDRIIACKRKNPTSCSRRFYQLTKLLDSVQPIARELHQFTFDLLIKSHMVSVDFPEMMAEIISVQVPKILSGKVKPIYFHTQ
# Outline: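 Here, 15-concentration compound series were pin-transferred onto MDA-kb2 MMTV-luciferase cells already dosed with nilutamide (3.0uM final). After 16hr at 37C, ONE-Glo was added and luminescence read 30min later at room temperature.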
SMILES,Potency [1],Potency [2],Potency [3],Potency [4],Potency [5],Potency [6],Potency [7],Potency [8],outcome [9],Potency [10]
CON(C)C(=O)Nc1ccc(Cl)cc1,inactive,inactive,inactive,inactive,inactive,inactive,–,–,–,–
COC1CC(=C(c2cccs2)c2cccs2)C[N+](C)(C)C1 (stereo not drawn),–,–,–,inactive,inactive,inactive,inactive,inactive,–,–
NC(=O)CF,–,–,–,–,inactive,inactive,inactive,inactive,inactive,–
CCOP(=S)(OCC)Oc1ccc(S(C)=O)cc1 (stereo not drawn),inactive,inactive,inactive,inactive,inactive,inactive,–,–,inactive,–
O=C(N/N=C/c1ccc([N+](=O)[O-])o1)c1cc([N+](=O)[O-])cc([N+](=O)[O-])c1O,inactive,inactive,11.9 µM (active),inactive,inactive,inactive,–,–,inactive,–
Cc1nc2ccccc2c(=O)n1-c1ccccc1Cl,inactive,inactive,inactive,inactive,inactive,–,–,–,–,–
C[N+]1(CCC(C(N)=O)(c2ccccc2)c2ccccc2)CCCCC1,–,–,–,inactive,inactive,inactive,inactive,inactive,inactive,–
Oc1cccc(Cl)c1,–,–,–,inactive,–,–,inactive,inactive,–,–
CCCC[N+](CCCC)(CCCC)CCCC,–,–,–,inactive,inactive,–,inactive,inactive,–,–
CCC(C)Cl (stereo not drawn),inactive,inactive,inactive,inactive,inactive,inactive,–,inactive,inactive,–
CCOP(=S)(S)OCC,–,–,–,inactive,inactive,inactive,inactive,inactive,inactive,inactive
COc1ccc(C(=O)c2c(C)n(CCN3CCOCC3)c3ccccc23)cc1,inactive,inactive,inactive,inactive,–,–,–,–,–,–
Nc1cc(Cl)cc(C(=O)O)c1Cl,inactive,inactive,–,inactive,inactive,–,–,–,–,–
O=C(O)C(F)(F)C(F)(F)C(F)(F)C(F)(F)C(F)(F)C(F)(F)C(F)(F)C(F)(F)F,–,–,inactive,–,–,inactive,inactive,–,inactive,–
COP(=O)(OC)OC(Br)C(Cl)(Cl)Br (stereo not drawn),inactive,inactive,inactive,–,inactive,inactive,–,inactive,–,inactive
NP(N)(=O)NC(=O)c1ccc(F)cc1,inactive,inactive,–,inactive,–,inactive,–,–,inactive,inactive
CC(C)(C)OOC(C)(C)CCC(C)(C)OOC(C)(C)C,inactive,inactive,inactive,inactive,–,inactive,–,–,inactive,–

SMILES,Potency [1],Potency [2],Potency [3],Potency [4],Potency [5],Potency [6],Potency [7],Potency [8],outcome [9],Potency [10]
c1ccc2c(c1)-c1cccc3cccc-2c13,inactive,inactive,inactive,inactive,inactive,inactive,–,–,inactive,–
OCCCl,inactive,inactive,inactive,inactive,inactive,–,–,–,–,–
CCCC[P+](CC)(CCCC)CCCC (tested in a mixture with another compound),–,–,–,inactive,inactive,inactive,inactive,–,–,–
CCOP(=O)(SC(C)CC)N1CCSC1=O (stereo not drawn),–,–,–,inactive,inactive,inactive,inactive,–,inactive,–
CCCC1CCCCN1 (stereo not drawn),–,–,inactive,–,–,inactive,inactive,inactive,inactive,–
FC(Cl)(Cl)C(F)(Cl)Cl,–,–,–,inactive,inactive,inactive,inactive,inactive,inactive,–
N#CC(C#N)=Cc1ccc(O)c(O)c1,–,–,–,inactive,–,inactive,7.5 µM (active),inactive,inactive,inactive
CCC(C)(C)c1ccc(O)c(C(C)(C)CC)c1,–,–,–,–,53.9 µM (active) and 30.6 µM (active),inactive,inactive,inactive,inactive,–
CCCC(C)(COC(N)=O)COC(=O)NC(C)C (stereo not drawn),–,–,–,–,inactive,inactive,inactive,–,inactive,–
O=C(Cc1ccccc1)c1ccccc1,–,–,–,–,–,inactive,inactive,inactive,inactive,–
C=C(Cl)Cl,–,–,–,–,inactive,inactive,inactive,inactive,inactive,inactive
CC(C)(C#N)C(C)(C)C#N,inactive,inactive,inactive,–,inactive,inactive,–,–,inactive,–
CC(C)C1(C)N=C(c2ncccc2C(=O)O)NC1=O (stereo not drawn),–,–,–,inactive,inactive,inactive,inactive,inactive,inactive,–
CN(C)N,inactive,inactive,–,inactive,–,inactive,–,–,inactive,inactive
O=C(O)C(F)(F)C(F)(F)C(F)(F)C(F)(F)C(F)(F)F,inactive,inactive,inactive,inactive,inactive,inactive,–,–,–,–
CC1(C)[C@H](C(=O)O[C@H](C#N)c2cccc(Oc3ccccc3)c2)[C@@H]1C=C(Br)Br,inactive,inactive,inactive,inactive,inactive,inactive,–,–,–,inactive
CCCCC(CC)COC(=O)c1c(Br)c(Br)c(Br)c(Br)c1C(=O)OCC(CC)CCCC (stereo not drawn),inactive,inactive,inactive,inactive,–,inactive,–,inactive,–,–
